Reference: PubChem BioAssay (EPA / NIEHS)
Records with an inconclusive call do not appear. The source made the active and inactive calls. The calls were made as follows, unless noted: active = hit-call score of the fitted dose curve at least 0.9, where 1 is the maximum; inconclusive = response in the unintended direction; inactive = score below 0.9.

Columns and labels:
[1] = TOX21_p53_BLA_p2_viability: Viability Assessment in the Tox21 HCT-116 p53 Agonism Beta-lactamase Assay, Phase 2 (AID 2283591);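 also: compound exposure lasted 16 h at 37 °C; actives lower the ATP signal meaning cytotoxicity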
Procedure, shortened: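 HCT-116 p53-bla cells (4000/well) rested 5 h at 37C, then received compounds in DMSO (217-fold dilution) for 16 h at 37C, 5% CO2. After the CCF4 read, CellTiter-Glo was added; ATP luminescence was read after 30 min at room temperature.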

[2] = TOX21_p53_BLA_p3_viability: Viability Assessment in the Tox21 HCT-116 p53 Agonism Beta-lactamase Assay, Phase 3 (AID 2283593);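 also: cells exposed to compound for 16 h before reading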
Procedure, shortened: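 HCT-116 cells (4000/well) rested 5 h at 37C, then got DMSO compounds by pin tool (217-fold dilution) for 16 h at 37C, 5% CO2. After the bla read, CellTiter-Glo was added and luminescence read at 30 min, room temperature.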

[3] = biological target: Cellular tumor antigen p53 (Homo sapiens) (UniProt P04637); experiment: TOX21_p53_BLA_p3_ratio: Tox21 HCT-116 p53 Agonism Beta-lactamase Assay, Ratio, Phase 3 (AID 2283596)
Sequence of Cellular tumor antigen p53 (Homo sapiens) (P04637 whole entry, looked up): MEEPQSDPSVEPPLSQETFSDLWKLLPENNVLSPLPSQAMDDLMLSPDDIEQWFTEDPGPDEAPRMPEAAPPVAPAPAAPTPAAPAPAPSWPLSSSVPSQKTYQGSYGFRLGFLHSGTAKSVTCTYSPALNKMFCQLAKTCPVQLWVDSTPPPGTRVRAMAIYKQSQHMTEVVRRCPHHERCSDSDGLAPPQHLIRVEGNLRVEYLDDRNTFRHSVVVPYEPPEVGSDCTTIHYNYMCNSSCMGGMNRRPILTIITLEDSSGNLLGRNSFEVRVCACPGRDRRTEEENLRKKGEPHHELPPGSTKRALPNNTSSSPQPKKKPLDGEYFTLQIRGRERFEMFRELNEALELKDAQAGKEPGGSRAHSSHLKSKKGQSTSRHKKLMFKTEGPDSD
Procedure, shortened: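 Cells were seeded at 4000/well, rested 5 h at 37C, then dosed with DMSO compound solutions (217-fold dilution) for 16 h. CCF4-AM substrate was loaded for 2 h at room temperature, and the 460/530 nm emission ratio was fitted for gain of signal versus DMSO.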

[4] = TOX21_p53_BLA_p4_viability: Viability Assessment in the Tox21 HCT-116 p53 Agonism Beta-lactamase Assay, Phase 4 (AID 2283597);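 also: hits lower the luminescence signal meaning cytotoxicity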
Procedure, shortened: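 In this multiplexed secondary endpoint, HCT116 cells (4000 per well, compound at 5 h, 16 h treatment) received CellTiter-Glo after the beta-lactamase read. Luminescence after 30 min RT reflects ATP, and falling signal marks cytotoxicity.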

[5] = biological target: Cellular tumor antigen p53 (Homo sapiens) (UniProt P04637); experiment: TOX21_p53_BLA_p5_ratio: Tox21 HCT-116 p53 Agonism Beta-lactamase Assay, Ratio, Phase 5 (AID 2283599)
Procedure, shortened: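 HCT-116 cells carrying a p53-inducible beta-lactamase reporter were seeded at 4000 cells/well and dosed after 5 h with compound in DMSO (217-fold dilution). After 16 h at 37C, CCF4-AM substrate was added for 2 h, and the 460/530 nm emission ratio was scored as gain-of-signal versus DMSO.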

[6] = TOX21_p53_BLA_p5_viability: Viability Assessment in the Tox21 HCT-116 p53 Agonism Beta-lactamase Assay, Phase 5 (AID 2283600)
Procedure, shortened: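 Here cell health was gauged by ATP levels in wells holding 4000 cells, each treated 16 h with DMSO-delivered compounds at 217-fold dilution; reduced luminescence marked toxicity.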

[7] = biological target: Cellular tumor antigen p53 (Homo sapiens) (UniProt P04637); experiment: TOX21_p53_BLA_p4_ratio: Tox21 HCT-116 p53 Agonism Beta-lactamase Assay, Ratio, Phase 4 (AID 2283601)
Procedure, shortened: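 HCT116 cells carrying an inducible beta-lactamase reporter were plated at 4000 cells/well, rested 5 h, then exposed to compounds in DMSO (217-fold dilution) for 16 h at 37C. CCF4-AM substrate was loaded 2 h at room temperature; 460/530 nm emission ratio scored gain-of-signal versus DMSO.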

[8] = CCTE_Harrill_HTTr_Viability_MCF7: CCTE's 6-hour Cell Viability Assessment for the High-Throughput Transcriptomics (HTTr) Platform, in MCF-7 cells cultured in DMEM + 10% fetal bovine serum, Harrill Lab (AID 2284010; active = hit-call score of the fitted dose curve at least 0.9, where 1 is the maximum; inactive = score below 0.9)
Procedure, shortened: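 Eight-point concentration series, six-hour exposure. Propidium iodide exclusion imaged to assess membrane integrity as a cytotoxicity readout; bidirectional fitting was done with DMSO as negative control and activity baseline.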

[9] = CCTE_Harrill_HTTr_Apoptosis_MCF7: CCTE's 6-hour Apoptosis Assessment for the High-Throughput Transcriptomics (HTTr) Platform, in MCF-7 cells cultured in DMEM + 10% fetal bovine serum, Harrill Lab (AID 2284011; active = hit-call score of the fitted dose curve at least 0.9, where 1 is the maximum; inactive = score below 0.9)
Procedure, shortened: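 Apoptosis in MCF-7 cells grown in DMEM with 10% fetal bovine serum was scored after a six hour exposure by high content imaging of caspase-3/7 activation (CellEvent Caspase 3/7 Green), with DMSO serving as negative control and baseline.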

[10] = CCTE_Harrill_HTTr_CellCount_MCF7: CCTE's Cell Proliferation Assessment for the High-Throughput Transcriptomics (HTTr) Platform, Harrill Lab (AID 2284012);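 also: count of Hoechst-stained nuclei per well by high-content imaging in MCF-7 cells; cells exposed to compound for six hours; intended direction is loss of nuclei count meaning fewer cells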
Procedure, shortened: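 For this full-screen endpoint, MCF-7 cultures received eight compound dilutions for six hours. Well nuclei counts from Hoechst imaging were analyzed relative to DMSO.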

[11] = CEETOX_H295R_MTT_cell_viability: Viability Assessment in the CeeTox HT-H295R MTT Assay (AID 2283718; active = hit-call score of the fitted dose curve at least 0.9, where 1 is the maximum; inactive = score below 0.9)
Procedure, shortened: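 H295R cells prestimulated 48 h with 10 uM forskolin, then exposed 48 h to test chemical (0.1% DMSO final). Viability by MTT (0.5 mg/ml, 4 h, 37 C), absorbance 570/650 nm; percent change versus DMSO, bidirectional fit.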

[12] = CEETOX_H295R_11DCORT_noMTC: CeeTox H295R High-throughput Steroidogenesis Assay for 11-Deoxycortisol (11DCORT), maximum tolerated concentration (MTC) filtered results only (AID 2283911; active = hit-call score of the fitted dose curve at least 0.9, where 1 is the maximum; inactive = score below 0.9); conditions: actives raise or lower the signal
Procedure, shortened: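 Forskolin-primed (10 uM, 48 h) H295R adrenal cells are dosed for 48 h at 0.1% DMSO; medium 11-deoxycortisol is quantified by LC-MS/MS against a 7-point standard curve, with activity fitted in both directions versus DMSO.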

[13] = CEETOX_H295R_OHPREG_noMTC: CeeTox H295R High-throughput Steroidogenesis Assay for OH-Pregnenolone (OHPREG), maximum tolerated concentration (MTC) filtered results only (AID 2283912; active = hit-call score of the fitted dose curve at least 0.9, where 1 is the maximum; inactive = score below 0.9); conditions: actives raise or lower the signal
Procedure, shortened: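 Readout is HPLC-MS/MS quantification of 17alpha-hydroxypregnenolone released by forskolin-stimulated H295R cells over 48 h of chemical exposure, DMSO as baseline.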

[14] = CEETOX_H295R_OHPROG_noMTC: CeeTox H295R High-throughput Steroidogenesis Assay for OH-Progesterone (OHPROG), maximum tolerated concentration (MTC) filtered results only (AID 2283914; active = hit-call score of the fitted dose curve at least 0.9, where 1 is the maximum; inactive = score below 0.9); conditions: actives raise or lower the signal
Procedure, shortened: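 Analysis uses all tested concentrations, without maximum-tolerated-concentration screening by MTT. H295R cells, forskolin-primed (10 uM, 48 h), receive chemical for 48 h; hormone in medium measured by HPLC-MS/MS, with bidirectional curve fitting against DMSO.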

[15] = CEETOX_H295R_CORTISOL_noMTC: CeeTox H295R High-throughput Steroidogenesis Assay for Cortisol, maximum tolerated concentration (MTC) filtered results only (AID 2283916; active = hit-call score of the fitted dose curve at least 0.9, where 1 is the maximum; inactive = score below 0.9); conditions: actives raise or lower the signal
Procedure, shortened: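 H295R adrenal cells were pre-stimulated 48 h with 10 uM forskolin, then exposed 48 h to test chemical in 0.1% DMSO. Medium cortisol was measured by MTBE extraction and HPLC-MS/MS; bidirectional fit versus DMSO, concentrations not MTC-filtered.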

[16] = CEETOX_H295R_CORTIC_noMTC: CeeTox H295R High-throughput Steroidogenesis Assay for Corticosterone (CORTIC), maximum tolerated concentration (MTC) filtered results only (AID 2283917; active = hit-call score of the fitted dose curve at least 0.9, where 1 is the maximum; inactive = score below 0.9); conditions: actives raise or lower the signal
Procedure, shortened: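 Forskolin-stimulated (10 uM, 48 h) H295R cells are dosed 48 h with chemical in DMSO (0.1% final); corticosterone change is quantified by HPLC-MS/MS and fitted bidirectionally against DMSO, unfiltered for MTT-derived MTC.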

[17] = CEETOX_H295R_DOC_noMTC: CeeTox H295R High-throughput Steroidogenesis Assay for DOC, maximum tolerated concentration (MTC) filtered results only (AID 2283918; active = hit-call score of the fitted dose curve at least 0.9, where 1 is the maximum; inactive = score below 0.9); conditions: actives raise or lower the signal
Procedure, shortened: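 H295R cells prestimulated 48 h with 10 uM forskolin, then exposed 48 h to test chemical (0.1% DMSO final). Medium 11-deoxycorticosterone extracted with MTBE, quantified by HPLC-MS/MS; bidirectional fit versus DMSO, concentrations not MTC-filtered.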

[18] = CEETOX_H295R_PROG_noMTC: CeeTox H295R High-throughput Steroidogenesis Assay for Progesterone (PROG), maximum tolerated concentration (MTC) filtered results only (AID 2283920; active = hit-call score of the fitted dose curve at least 0.9, where 1 is the maximum; inactive = score below 0.9); conditions: actives raise or lower the signal
Procedure, shortened: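 Progesterone synthesis in the human adrenal line H295R is measured by HPLC-MS/MS after 48 h chemical exposure following 48 h forskolin (10 uM) stimulation. Activity in either direction is fitted relative to DMSO.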

Measured: AC50

CC(=O)C=Cc1ccco1
inactive: [1] | [2] | [3] | [4] | [5] | [6] | [7]

NS(=O)(=O)c1cc(C2(O)NC(=O)c3ccccc32)ccc1Cl (stereo unspecified)
inactive: [1] | [2] | [3] | [4] | [5] | [6] | [7]

CC(=O)N1C[C@H](O)C[C@H]1C(=O)O
inactive: [1] | [2] | [3] | [4] | [5] | [6] | [7]

OC(CCN1CCCCC1)(c1ccccc1)C1CC2C=CC1C2 (stereo unspecified)
inactive: [1] | [2] | [3] | [4] | [6]

CNCc1ccccc1
inactive: [1] | [2] | [3] | [4] | [5] | [6] | [7]

O=S(=O)(O)c1ccc2c(N=Nc3ccc(S(=O)(=O)O)c4ccccc34)c(O)c(S(=O)(=O)O)cc2c1
inactive: [1] | [2] | [3] | [4] | [5] | [6] | [7]

Cc1nc(C)c(C)nc1C
inactive: [1] | [2] | [3] | [4] | [5] | [6] | [8] | [9] | [10]

CC(C)(C(=O)c1cccnc1)c1cccnc1
inactive: [1] | [2] | [3] | [4] | [5] | [7] | [11] | [17] | [18] | [8] | [9]
active: [12] 35.3 µM | [13] 36.9 µM | [14] 29.1 µM | [15] 1.56 µM | [16] 0.13 µM

CCOC(=O)Cc1ccc(-c2ccccc2)cc1
inactive: [1] | [2] | [3] | [4] | [6]

CCOC(=O)c1cccnc1
inactive: [1] | [2] | [3] | [4] | [5] | [7]
